43 compounds from article PMC4336329 (PLoS ONE, 2015) can be followed below.

SMILES strings stand for the structures. Among all 310,000 compounds or so, about 2,200 (0.71%) showed an effect of 50% or more. Effects have a minus sign here. Many of the other results were omitted from the sample, so strong results are more common in it than they were.

For the experiment, the target named is human ether-à-go-go-related gene (hERG) potassium channel (human, UniProt Q12809). The experiment can be described thus: primary screen, population patch clamp on CHO cells stably expressing hERG; higher = less effect of the substance.
human ether-à-go-go-related gene (hERG) potassium channel, sequence (Q12809 whole entry, looked up): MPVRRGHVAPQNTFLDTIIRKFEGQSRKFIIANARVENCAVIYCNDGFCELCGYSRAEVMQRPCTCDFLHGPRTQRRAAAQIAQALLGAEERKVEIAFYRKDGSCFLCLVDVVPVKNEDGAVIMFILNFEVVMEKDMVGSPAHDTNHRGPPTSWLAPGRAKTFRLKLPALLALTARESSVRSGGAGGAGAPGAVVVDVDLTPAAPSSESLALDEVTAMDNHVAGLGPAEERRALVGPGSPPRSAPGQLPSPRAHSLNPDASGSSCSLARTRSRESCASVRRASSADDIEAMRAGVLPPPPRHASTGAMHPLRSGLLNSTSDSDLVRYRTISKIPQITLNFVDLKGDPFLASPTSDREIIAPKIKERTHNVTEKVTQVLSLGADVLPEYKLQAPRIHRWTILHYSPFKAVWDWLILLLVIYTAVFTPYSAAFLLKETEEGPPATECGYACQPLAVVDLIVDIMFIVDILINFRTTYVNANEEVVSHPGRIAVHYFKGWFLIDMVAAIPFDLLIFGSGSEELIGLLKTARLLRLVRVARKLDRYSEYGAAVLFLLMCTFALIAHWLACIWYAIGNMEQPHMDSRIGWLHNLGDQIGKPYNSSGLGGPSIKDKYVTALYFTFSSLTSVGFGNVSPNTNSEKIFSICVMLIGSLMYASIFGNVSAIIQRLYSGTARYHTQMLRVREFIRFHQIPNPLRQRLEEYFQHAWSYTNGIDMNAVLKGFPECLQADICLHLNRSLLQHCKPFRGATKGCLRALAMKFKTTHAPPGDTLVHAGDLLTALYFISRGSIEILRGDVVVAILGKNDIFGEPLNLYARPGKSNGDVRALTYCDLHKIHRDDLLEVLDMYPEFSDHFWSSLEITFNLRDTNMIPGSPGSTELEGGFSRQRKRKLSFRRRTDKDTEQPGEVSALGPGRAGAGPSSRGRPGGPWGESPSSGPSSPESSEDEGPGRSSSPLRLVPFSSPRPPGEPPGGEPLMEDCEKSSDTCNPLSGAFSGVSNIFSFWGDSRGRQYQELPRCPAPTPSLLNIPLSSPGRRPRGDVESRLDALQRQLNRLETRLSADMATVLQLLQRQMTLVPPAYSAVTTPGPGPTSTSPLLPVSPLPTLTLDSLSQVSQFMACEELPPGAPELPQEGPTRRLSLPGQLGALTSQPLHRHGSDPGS
`COc1ccc(S(=O)(=O)N2CCCC2CNC(=O)C(=O)Nc2ccc(C)cc2)cc1` (stereo not shown): the “hERG current change (%, negative = inhibition) at 1uM” value is reported as -0.606%.
In the case of `COc1ccccc1N1CCN(CCCOc2ccc(F)cc2)CC1` it was -60.3%; in that of `COc1cccc(C(=O)NC2CC3CCCC(C2)N3S(=O)(=O)c2ccccc2)c1` (stereo not shown), -8.93%; in that of `Cc1ccc(N2C(=O)CC(NCc3ccc4c(c3)OCO4)C2=O)cc1Cl` (stereo not shown), -12.2%.
With `NC(=O)COC(=O)c1ccc(Oc2ccccc2)cc1`, the “hERG current change (%, negative = inhibition) at 1uM” value is 4.12%.
The figure for `COc1ccc(CC[NH+](C)CCCN2CC(c3ccccc3)CC2=O)cc1OC.O=C([O-])C(=O)[O-]` (stereo not shown) is -61.9%; for `Cc1ccccc1N1CCN(CCCN2C(=O)CC(=C(c3ccccc3)c3ccccc3)C2=O)CC1` it is 3.79%.
The figure for `CCC(c1nnnn1CCc1ccccc1)N1CCN(c2ccc(OC)cc2)CC1` (stereo not shown) is 14.5%; for `CS(=O)(=O)c1ccc(-n2nnc3ccccc32)c([N+](=O)[O-])c1` it is 10.8%.
In the case of `Cc1cc(NCCN2CCOCC2)c2ccc3ccccc3c2n1` it was -58.3%.
Consider `O=C(NCCc1ccc(F)cc1)c1cc([N+](=O)[O-])ccc1N1CCOCC1`, for which the “hERG current change (%, negative = inhibition) at 1uM” value is -98.2%.
The figure for `COc1ccc(OCC(=O)Nc2ccc(OC)c(S(=O)(=O)N3CCCCC3)c2)cc1` is -2.82%; for `COc1ccc(N2CCN(CCCNC(=O)CN3CCN(Cc4ccccc4C)C3=O)CC2)cc1` it is -16.7%; for `CCn1cnc2cc(NCc3nc4ccccc4n3Cc3ccccc3)ccc21` it is -15.2%.
On to `CCN1CCN(c2nc(-c3ccccc3)nc3ccccc23)CC1`, for which the “hERG current change (%, negative = inhibition) at 1uM” value is listed as -30.4%.
The figure for `CN1CCN(CCc2nc3cc(NC(=O)COc4ccc(Cl)cc4)ccc3n2C)CC1` is -7.52%.
Turning to `CCCC(=O)Nc1nnc(CCc2ccccc2)s1.Cl`, the “hERG current change (%, negative = inhibition) at 1uM” value came to 12.1%.
As for `CCCCC(=O)Nc1cccc(NC(=O)c2cccnc2Cl)c1`, the “hERG current change (%, negative = inhibition) at 1uM” value is 6.85%.
Turning to `CCOCCCNC(=O)CN1CCN(Cc2ccccc2C)C1=O`, the “hERG current change (%, negative = inhibition) at 1uM” value came out at 4.41%.
With `Cl.OC(COCC1COc2ccccc2O1)CN1CCN(c2ccc(F)cc2)CC1` (stereo not shown), the “hERG current change (%, negative = inhibition) at 1uM” value is listed as -57.6%.
The figure for `COc1cc(/C=C/C(=O)OCC(=O)N2CCCc3ccccc32)ccc1OCC#N` is 14.6%; for `Br.CCCCCCn1c2c(c(=N)c3c1CCC3)CCC2` it is -54%.
In the case of `O=C(Nc1ccc(SC(F)F)cc1)C12CCC(CC1)C2` it was 5.66%; in that of `CCN(CC)CCCNC(=O)c1nn(-c2cccc(OC)c2)c(=O)c2ccccc12`, -66.9%; in that of `O=C(NCc1cccnc1)Nc1ccc(Cl)cc1`, -18.3%.
In the case of `Cc1nc2nc(C)c(CCC(=O)NC3CCCCC3)c(C)n2n1` it was 9.07%; in that of `O=C(Nc1cccc2ccccc12)/C(=C/c1cccc([N+](=O)[O-])c1)NC(=O)c1cccs1`, -37.8%; in that of `O=C(O)/C=C/c1ccc2c(c1)OCCO2`, 6.97%.
For `COc1ccc(OCCCN2CCCC(C)C2)cc1` (stereo not shown), the “hERG current change (%, negative = inhibition) at 1uM” value was -2.33%.
The figure for `Cc1cccn2c(=O)c3cc(C(=O)NC4CCCC4)c(=N)n(C4CCCCC4)c3nc12` is -81.9%; for `O=C(NCc1cccs1)c1cc(S(=O)(=O)N2CCOCC2)c(Cl)cc1Cl` it is -78.4%; for `CCOC(=O)C1CCN(CC(O)COc2ccc(C(C)=O)cc2)CC1.Cl` (stereo not shown) it is -30.4%.
Turning to `CN1CCN(Cc2nnc3n2-c2ccc(Cl)cc2C(c2ccccc2)=NC3)CC1.O=CO`, the “hERG current change (%, negative = inhibition) at 1uM” value turned out to be -31.9%.
For the compound `CCOC(=O)c1cnc2ccc(OCC)cc2c1NCc1ccccc1`, the “hERG current change (%, negative = inhibition) at 1uM” value was determined as -12.8%.
The figure for `COc1cccc(COC(=O)C2CCN(S(=O)(=O)c3ccc(Cl)cc3)CC2)c1OC` is 5.7%; for `CCOc1ccc(NS(=O)(=O)c2ccc(C(=O)NCC3(N(C)C)CCCCC3)cc2)cc1` it is 6.85%.
On to `Cc1nc2ccccc2n1CCc1nc2c3ccccc3nc(SCC#N)n2n1`, for which the “hERG current change (%, negative = inhibition) at 1uM” value is recorded as -0.451%.
For the compound `NC(=O)c1nsc(C(=O)N(CC(=O)NCc2ccco2)c2ccccc2F)c1N`, the “hERG current change (%, negative = inhibition) at 1uM” value is listed as 1.03%.
Take `COCCn1c(SCC(=O)c2c[nH]c3ccccc23)nnc1-c1ccncc1`: the “hERG current change (%, negative = inhibition) at 1uM” value stood at 7.84%.
In the case of `CCC1CCCCN1C(=O)c1sc2nc(C)nc(N(CC)CC)c2c1C` (stereo not shown), the “hERG current change (%, negative = inhibition) at 1uM” value is 5.72%.
In the case of `CN(C)CCCN(C(=O)C1COc2ccccc2O1)c1nc2ccc(F)cc2s1.Cl` (stereo not shown) it was -64.9%; in that of `O=C(COC(=O)C1CCCCC1)Nc1ccccc1OC(F)F`, 12.3%.
As to `C=CCn1c(=N)c(C(=O)NCCCOC)cc2c(=O)n3cc(C)ccc3nc21`, the “hERG current change (%, negative = inhibition) at 1uM” value was -41.9%.
